Test systems include NCI-H23 lung; NCI-H226 lung; NCI-H322M lung; HOP-62 NSCLC; NCI-H460 lung; HOP-92 NSCLC; NCI-H522 lung; A549/ATCC NSCLC; 786-0 renal; COLO 205 colon.
Common to all, as to assay: NCI-60 one-dose screen, 48 h (100 = growth as untreated, 0 = no growth, -100 = all killed)
Common to all, as to details: 10 µM unless noted

The structures appear in SMILES notation. The panel holds about 83,000 compounds, 20% with a hit somewhere; the sample as a whole holds those more often.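 Single-dose data. Exposure time 48 hours. Values below 10 considered active.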 Active and inactive are the calls of the source.

For `CCCCCCC1N=C(N)N=C(N)N1c1cccc(Cl)c1` (stereo not given), the growth in the assay with NCI-H23 lung is 6.77% (active); in the assay on NCI-H226 lung, 67.7% (inactive); in the assay with NCI-H322M lung it was 43% (inactive); in the assay on HOP-62 NSCLC it was 34.6% (inactive); in the assay with NCI-H460 lung, 18.4% (inactive); in the assay with HOP-92 NSCLC it was 15% (inactive). Moreover, the growth with NCI-H522 lung is 80.2% (inactive); in the assay on A549/ATCC NSCLC, 35.4% (inactive); in the assay with 786-0 renal, 21.8% (inactive); in the assay on COLO 205 colon it was 54.4% (inactive).

In the case of `N#CC(=C1SCS1)[N+](=O)[O-]`, the growth in the assay with NCI-H23 lung is 43.9% (inactive); with NCI-H226 lung, 75.3% (inactive); in the assay with NCI-H322M lung, 70.7% (inactive); with HOP-62 NSCLC, 41.7% (inactive); in the assay on NCI-H460 lung it was -6.65% (active); in the assay on HOP-92 NSCLC it was 63% (inactive). Besides, the growth in the assay on NCI-H522 lung is -40.3% (active); with A549/ATCC NSCLC it was 20.9% (inactive); with 786-0 renal, 21.8% (inactive); in the assay on COLO 205 colon, -21.5% (active).

`NC(=S)Nc1ccc2c(c1)Cc1ccccc1-2`: the growth with NCI-H23 lung was 83.1% (inactive); with NCI-H226 lung, 77.8% (inactive); in the assay with NCI-H322M lung it was 89.2% (inactive); in the assay on HOP-62 NSCLC, 84.2% (inactive); in the assay with NCI-H460 lung it was 94.8% (inactive); in the assay with HOP-92 NSCLC it was 63.9% (inactive). In addition, the growth in the assay on NCI-H522 lung is 62.9% (inactive); in the assay on A549/ATCC NSCLC it was 72.5% (inactive); in the assay with 786-0 renal, 115% (inactive); in the assay on COLO 205 colon, 98.2% (inactive).

As for `O=C1C=CC(=O)N1c1ccc(O)cc1`, the growth in the assay with NCI-H23 lung is 103% (inactive); in the assay on NCI-H226 lung, 101% (inactive); in the assay on NCI-H322M lung, 105% (inactive); with HOP-62 NSCLC it was 104% (inactive); with NCI-H460 lung, 104% (inactive); in the assay on HOP-92 NSCLC, 101% (inactive). The growth with NCI-H522 lung was 104% (inactive); in the assay with A549/ATCC NSCLC, 103% (inactive); in the assay with 786-0 renal, 98.3% (inactive); in the assay on COLO 205 colon it was -37% (active).

Turning to `CN(C)CCSC1=Nc2ccc(Cl)cc2C(c2ccccc2Cl)N(C)C1` (stereo not given), the growth was 90% (inactive) in the assay with NCI-H23 lung; 52.4% (inactive) with NCI-H226 lung; 58.7% (inactive) with NCI-H322M lung; 55.9% (inactive) in the assay with HOP-62 NSCLC; 78.7% (inactive) with NCI-H460 lung; 51.4% (inactive) with HOP-92 NSCLC. Moreover, the growth in the assay with NCI-H522 lung is 71.8% (inactive); with A549/ATCC NSCLC, 78% (inactive); in the assay on 786-0 renal, 65.2% (inactive); in the assay with COLO 205 colon, 70.4% (inactive).

Consider `OC(Cc1cc(CC(O)(C(F)(F)F)C(F)(F)F)nc(CC(O)(C(F)(F)F)C(F)(F)F)c1)(C(F)(F)F)C(F)(F)F`, for which the growth with NCI-H23 lung was -5.07% (active); in the assay with NCI-H226 lung, 11.6% (inactive); in the assay on NCI-H322M lung, 13.3% (inactive); in the assay with HOP-62 NSCLC it was -37.3% (active); in the assay with NCI-H460 lung, 0.458% (active); with HOP-92 NSCLC it was -27.9% (active). Also, the growth with NCI-H522 lung was -18.6% (active); in the assay with A549/ATCC NSCLC, 3.09% (active); in the assay with 786-0 renal it was 1.13% (active); with COLO 205 colon, -92.6% (active).

Regarding `CC(=O)Nc1ccc(C(=O)CCl)cc1`, the growth was 86.4% (inactive) with NCI-H23 lung; 92.6% (inactive) with NCI-H226 lung; 95.5% (inactive) in the assay with NCI-H322M lung; 94% (inactive) in the assay on HOP-62 NSCLC; 80.9% (inactive) in the assay on NCI-H460 lung; 62% (inactive) in the assay with HOP-92 NSCLC. Further, the growth is -65.4% (active) in the assay on NCI-H522 lung, 98.7% (inactive) in the assay with A549/ATCC NSCLC, 16.9% (inactive) with 786-0 renal and 3.3% (active) in the assay on COLO 205 colon.

For `CC1C(c2ccccc2)OCCN1C(=S)Nc1ccc(S(=O)(=O)N2CCCCC2)cc1` (stereo not given), the growth is 98.6% (inactive) with NCI-H23 lung; 91.6% (inactive) with NCI-H226 lung; 108% (inactive) in the assay with NCI-H322M lung; 109% (inactive) in the assay with HOP-62 NSCLC; 104% (inactive) with NCI-H460 lung; 78.2% (inactive) in the assay on HOP-92 NSCLC. The growth in the assay with NCI-H522 lung was -34.1% (active); with A549/ATCC NSCLC it was 102% (inactive); with 786-0 renal, 109% (inactive); with COLO 205 colon, 108% (inactive).

On to `COC1=CC(=O)c2c(O)c3c(c(O)c2C1=O)CC(C)(O)OC3` (stereo not given), for which the growth in the assay on NCI-H23 lung is -27% (active); in the assay with NCI-H226 lung, 90.1% (inactive); with NCI-H322M lung, 5.37% (active); with HOP-62 NSCLC, 9.06% (active); in the assay with NCI-H460 lung it was 4.74% (active); with HOP-92 NSCLC, -16.4% (active). The growth in the assay on NCI-H522 lung is 14.7% (inactive); with A549/ATCC NSCLC, 2.13% (active); with 786-0 renal it was 34% (inactive); in the assay with COLO 205 colon, -61.7% (active).

With `CCCCCCCCCCCCCCCC[N+]1(C)CCCC1c1cccnc1` (stereo not given), the growth in the assay on NCI-H23 lung was 25.3% (inactive); in the assay on NCI-H226 lung, 41.4% (inactive); with NCI-H322M lung it was 88.7% (inactive); with HOP-62 NSCLC it was 53.7% (inactive); in the assay on NCI-H460 lung it was 23.6% (inactive); in the assay with HOP-92 NSCLC, 5.98% (active). Further, the growth with NCI-H522 lung is 41.2% (inactive); with A549/ATCC NSCLC, 41.8% (inactive); in the assay on 786-0 renal, 52.7% (inactive); with COLO 205 colon, -21.7% (active).

For the molecule `Nc1nc(N)c2cc(Sc3cccc(C(F)(F)F)c3)ccc2n1`, the growth with NCI-H23 lung was 40.3% (inactive); in the assay on NCI-H226 lung, 57.6% (inactive); in the assay on NCI-H322M lung, 37.1% (inactive); in the assay on HOP-62 NSCLC it was 61.3% (inactive); in the assay with NCI-H460 lung, 14.9% (inactive); in the assay with HOP-92 NSCLC it was 28.5% (inactive). The growth in the assay on NCI-H522 lung was 35.4% (inactive); with A549/ATCC NSCLC, 12.7% (inactive); in the assay on 786-0 renal it was 19.2% (inactive); in the assay with COLO 205 colon, -75.9% (active).

For `CCCCC(CCc1ccc([N+](=O)[O-])cc1)(C(C)=O)C(=O)OCC` (stereo not given), the growth in the assay on NCI-H23 lung is 95.7% (inactive); with NCI-H226 lung, 89.7% (inactive); in the assay on NCI-H322M lung it was 108% (inactive); in the assay on HOP-62 NSCLC, 102% (inactive); in the assay on NCI-H460 lung it was 105% (inactive); in the assay with HOP-92 NSCLC, 91.5% (inactive). The growth is 104% (inactive) with NCI-H522 lung, 100% (inactive) in the assay with A549/ATCC NSCLC, 98.2% (inactive) with 786-0 renal and 111% (inactive) in the assay on COLO 205 colon.

With `Cc1cc2cccnc2c2ncccc12`, the growth in the assay on NCI-H23 lung is 18.7% (inactive); with NCI-H226 lung it was -2.12% (active); in the assay on NCI-H322M lung it was 40.4% (inactive); in the assay on HOP-62 NSCLC, 12% (inactive); in the assay on NCI-H460 lung, 0.789% (active); in the assay with HOP-92 NSCLC, 44.6% (inactive). For the same molecule, the growth in the assay with NCI-H522 lung is 22.1% (inactive); in the assay on A549/ATCC NSCLC it was 12.3% (inactive); with 786-0 renal it was 18.9% (inactive); in the assay on COLO 205 colon, 9.8% (active).

Take `Cc1cc(C(=C2C=CC(=Nc3ccccc3)C=C2)c2ccc(Nc3ccccc3)cc2)ccc1N`: the growth in the assay with NCI-H23 lung was -32.2% (active); in the assay with NCI-H226 lung, -84.4% (active); with NCI-H322M lung, -34.4% (active); with HOP-62 NSCLC it was -85.2% (active); in the assay with NCI-H460 lung, -83.9% (active); in the assay on HOP-92 NSCLC, -92.9% (active). The growth in the assay on NCI-H522 lung is -81.3% (active); in the assay on A549/ATCC NSCLC, -91.9% (active); in the assay with 786-0 renal, -84.1% (active); in the assay on COLO 205 colon, -65.1% (active).

(Values after PubChem BioAssay (NCI).)
